Experimental findings from the OligoGym collection are described below.
Note: reference of the scale not given here.

One experiment concerns the target ZNF219. In words: pooled miR-30 sensor sort-seq; sequence = guide strand. To be noted: shRNA.
TCCAACTCCAGCAACAGGCGTG came in with a sensor-assay potency score (higher = more potent) of -0.967.
TAGTAGCGCGCGCTCTTCCAAC displayed a sensor-assay potency score (higher = more potent) of -1.67.
Still for that read-out and setting: the value for TTGAGGTGATGTGCTGAGCGGA was -0.983.
The same measure, in the same setting: in the case of TTCCGCAGAAAGGACAATCCTT it was -0.585; in that of TCGCAGATGCACTTTGAGGTGA, -0.383; in that of TATCGCTGCAGATCCAGCTCGC, 0.347.
Still for that read-out and setting: in the case of TGTAGGTGATACTTGAGCGAGC it was -0.911; in that of TAGAGTTGAAGCGGAAGCGCTT, -0.695.
Consider TTGCCTTTGCAGTAGGGGCAAC, for which the sensor-assay potency score (higher = more potent) was -1.2.

For a further experiment, the target named is ZNF233. The description is as above. To be noted: shRNA.
TTTACTTGTAAATTGTTCCCAT yielded a sensor-assay potency score (higher = more potent) of 0.845.
Still for that read-out and setting: in the case of TTAATTTACTTGTAAATTGTTC it was -0.905.
Still for that read-out and setting: in the case of TCTTGTGTCCTGAACACCCATC it was -0.866.
Same read-out and setting: the value for TATCCTGTCACTTACTTCCCAT was -0.636; that for TTAATCTTACTTCTTGAAGGGT was -0.195; that for TAATCTTACTTCTTGAAGGGTA was 0.461.
TTCTTGTGTCCTGAACACCCAT registered a sensor-assay potency score (higher = more potent) of -0.736.
Still for that read-out and setting: in the case of ATGTACACAACTTCTCTCCTGG it was -0.0529; in that of TATTAGGTCTTGATTACTGGTT, -0.618.
On the same count and under the same terms, in the case of TTTAGCAACTTGGACCTCTTGC it was 0.0723; in that of TATCTCATTTTGATTCTTGTGT, 0.251.
Still for that read-out and setting: the value for TTTGCTGACACCTACTCTGATA was -0.77.

Another experiment has as its target ZNF24. The description is as above. To be noted: shRNA.
Consider TTGAGGAACACCCATACTGAGA, for which the sensor-assay potency score (higher = more potent) was -1.26.
On the same count and under the same terms, the value for TAGTGCTCCATTTTCAGTCCTA was 0.194; that for TAAGTATTGAATCTTCTTCCAC was -0.673.
The same measure, in the same setting: the value for TTTGTGTGCGTCTCTGGCCTGA was -0.444.
On the same count and under the same terms, the value for TTTCTCTTTCTTTCAAACCTGC was 0.00433; that for TCTTCTACTAGTACTTCCCGTT was 0.168.
For the sequence AAAAATTTGAGGAACACCCATA, the sensor-assay potency score (higher = more potent) was -0.922.
On the same count and under the same terms, the value for TAATGCTGAAGGAAGCTCCTGC was 0.616; that for TTCACTCTCCAAATCCTCCAGC was -0.297; that for TTCTGCATTGTGTCTTCTCTGA was 0.000948.
On the same count and under the same terms, the value for TGGATGATGATCTCGAACCCAA was -0.874; that for TAAAAATTTGAGGAACACCCAT was -0.488.

For another experiment, the target named is ZNF250. The experiment is described as above. To be noted: shRNA.
For the sequence TGTCTTGTTGTGTACAGGCTGT, the sensor-assay potency score (higher = more potent) was -0.552.
On the same count and under the same terms, in the case of TAAGACCTGAACTTCACGGTGG it was 0.671; in that of TACACTGCACACATAGGGCTTC, -0.55; in that of TTTTGTGACACTGAATCGCCAA, 0.484.
Same read-out and setting: the value for TGTATGTATCTTGTGATGCTGA was -0.256; that for TTATTTTCTTGATCAATCCTCC was 0.32.
Same read-out and setting: the value for TTTGTGACACTGAATCGCCAAA was -1.66.
